Screening results: PubChem, several laboratories
eIF4E 4G PPI = eIF4E/eIF4G interaction inhibition in translation initiation; TR-FRET eIF4E-eIF4GI(517-606) binding, 2 h; inhibition, % at 21.7 µM; 220,000 compounds, 0.37% hits; AID 782;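 also: 0% = full FRET control wells and 100% = background wells lacking eIF4GI fragment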
Mcl1 Noxa PPI = Mcl-1/Noxa interaction inhibition; TR-FRET Mcl-1/Noxa peptide binding, 2 h; inhibition, % at 21.7 µM; Q07820; 220,000 compounds, 1.5% hits;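 active = compounds that cut the protein-peptide binding signal by more than 50% relative to plate controls in a single-dose test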;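 also: His-tagged Mcl-1 with rhodamine Noxa BH3 peptide and terbium anti-His antibody; 0% = Mcl-1 plus Noxa peptide wells and 100% = peptide-only wells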
Target sequence (Q07820 whole entry, looked up): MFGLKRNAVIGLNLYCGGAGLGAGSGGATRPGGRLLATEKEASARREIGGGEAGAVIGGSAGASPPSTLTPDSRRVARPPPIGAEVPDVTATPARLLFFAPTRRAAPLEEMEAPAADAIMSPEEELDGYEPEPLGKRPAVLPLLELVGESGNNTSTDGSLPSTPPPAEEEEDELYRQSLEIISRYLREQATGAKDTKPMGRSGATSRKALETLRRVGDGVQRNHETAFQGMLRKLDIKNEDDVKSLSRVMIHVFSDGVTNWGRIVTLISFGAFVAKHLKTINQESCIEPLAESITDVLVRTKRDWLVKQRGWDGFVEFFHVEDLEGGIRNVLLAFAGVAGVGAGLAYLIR
14-3-3 Bad PPI = disrupts binding of bovine 14-3-3 zeta to phospho-Bad peptide; inhibition, % at 21.7 µM; P63103; TR-FRET 14-3-3zeta/Dy647-pBad peptide displacement, 1 h; AID 781; 220,000 compounds, 0.71% hits;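 active = inhibition above about 70%, limit read from the data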;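 also: 0% = full 14-3-3 plus peptide FRET controls and 100% = background without 14-3-3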
Mcl1 Bid PPI = Mcl-1/Bid interaction inhibition; Q07820; TR-FRET Mcl-1/Bid-Dy647 peptide binding, 1536-well; inhibition, % at 21.7 µM; 220,000 compounds, 0.97% hits; AID 1021;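 active = compounds that cut the binding signal by more than half at the single screening dose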;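 also: His-tagged Mcl-1 with europium anti-His antibody binding Bid BH3 peptide; 0% = Mcl-1 plus peptide wells and 100% = peptide-only wells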
p47phox inh = inhibitors of human p47phox binding. 220,000 compounds, 0.53% hits. P14598. inhibition, % at 24.7 µM. p47phox/p22phox peptide binding, fluorescence polarization, 2 h;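 also: 0% = p47phox with labelled peptide and 100% = labelled peptide alone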
Mcl-1 Bim block = disrupts Bim peptide binding to human Mcl-1; Bead-based flow cytometry, Bim peptide-Mcl-1 binding; inhibition, % at 10 µM; 190,000 compounds, 0.1% hits; AID 1009; in the data active = inhibition above about 40%;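 also: 0% = no compound tracer wells and 100% = peptide blocker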
An asterisk follows results filed as active; [ ] = another dose, or the depositor's remark. Sampled rows, rich in hits. Any-hit rate of the full collection: about 3.4%.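 The calls were made as follows, unless noted: active = inhibition above about 30% (limit read from the data); inactive = the rest.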

Results for FC(F)(F)c1cnc2c(-c3ccccc3)n[nH]c2c1 ?
eIF4E 4G PPI: 2.4; Mcl1 Noxa PPI: 10.1; 14-3-3 Bad PPI: -13.3; Mcl1 Bid PPI: -11.0; p47phox inh: -0.9; Mcl-1 Bim block: 0.0

What do the screens show for `Cc1ccccc1NC(=O)CCC(=O)OCC(=O)c1cccc([N+](=O)[O-])c1`?
eIF4E 4G PPI: 6.2; Mcl1 Noxa PPI: 6.9; 14-3-3 Bad PPI: -1.8; Mcl1 Bid PPI: -24.6; p47phox inh: 32.4*; Mcl-1 Bim block: -2.0

What do the screens show for `CC(OC(=O)c1ccc2c(=O)n3c(nc2c1)CCCCC3)C(=O)Nc1ccc(F)cc1Cl` (stereo not given)?
eIF4E 4G PPI: 10.2; Mcl1 Noxa PPI: -87.0; 14-3-3 Bad PPI: 43.1; Mcl1 Bid PPI: 63.9*; p47phox inh: 29.1; Mcl-1 Bim block: 0.0

What do the screens show for `COC(=O)c1[nH]c(C)c(/C(O)=C2\C(=O)C(=O)N(CCN3CCOCC3)C2c2ccc(C)o2)c1C` (stereo not given)?
eIF4E 4G PPI: -0.8; Mcl1 Noxa PPI: -3.1; 14-3-3 Bad PPI: -0.4; Mcl1 Bid PPI: -35.6; p47phox inh: -3.2

Results for CNC(=O)C(=O)N/N=C/c1cccnc1 ?
eIF4E 4G PPI: -0.9; Mcl1 Noxa PPI: -1.0; 14-3-3 Bad PPI: 8.1; Mcl1 Bid PPI: 8.6; p47phox inh: 6.2

How did C/C(=N/NC(=O)c1ccccn1)c1ccc(O)cc1 do in these assays?
eIF4E 4G PPI: 1.8; Mcl1 Noxa PPI: 0.7; 14-3-3 Bad PPI: -2.2; Mcl1 Bid PPI: 96.1*; p47phox inh: 4.3

How did Nc1ccccc1-c1nc2ccccc2s1 do in these assays?
eIF4E 4G PPI: 10.2; Mcl1 Noxa PPI: 10.2; 14-3-3 Bad PPI: 72.8*; Mcl1 Bid PPI: -13.2; p47phox inh: -14.7; Mcl-1 Bim block: 0.0

What do the screens show for `c1cc(-n2nnc3cnccc32)ccn1`?
eIF4E 4G PPI: -14.5; Mcl1 Noxa PPI: -12.4; 14-3-3 Bad PPI: -0.8; Mcl1 Bid PPI: -25.0; p47phox inh: -2.2

Results for CCCOc1cccc(CN2CCCCC2c2cccnc2)c1 (stereo not given) ?
eIF4E 4G PPI: 5.8; Mcl1 Noxa PPI: 35.1; 14-3-3 Bad PPI: 62.9; Mcl1 Bid PPI: 70.1*; p47phox inh: 3.4; Mcl-1 Bim block: -1.0

Results for COCCCn1c2nc3ccccc3nc2c2c(=O)n(Cc3ccc(Cl)cc3)cnc21 ?
Mcl1 Noxa PPI: 15.3; Mcl1 Bid PPI: 16.5; p47phox inh: 10.6; Mcl-1 Bim block: 0.0

What do the screens show for `O=C(Nc1cccc(S(=O)(=O)N2CCOCC2)c1)c1c2c(nc3ccccc13)CCC2`?
eIF4E 4G PPI: 13.4; Mcl1 Noxa PPI: 73.8*; 14-3-3 Bad PPI: -22.7; Mcl1 Bid PPI: -50.8; p47phox inh: 7.9; Mcl-1 Bim block: 0.0

What do the screens show for `COc1ccc(-c2csc(Nc3ccc(S(=O)(=O)Nc4cc(C)on4)cc3)n2)cc1C`?
eIF4E 4G PPI: 1.7; Mcl1 Noxa PPI: 51.1*; 14-3-3 Bad PPI: 1.8; Mcl1 Bid PPI: -30.1; p47phox inh: -22.2; Mcl-1 Bim block: 0.0

Results for CC(=O)c1ccc(-n2nnnc2SCC(=O)Nc2sc(C)c(C)c2C#N)cc1 ?
eIF4E 4G PPI: 4.3; Mcl1 Noxa PPI: 64.8*; 14-3-3 Bad PPI: 17.7; Mcl1 Bid PPI: 56.6*; p47phox inh: -77.5; Mcl-1 Bim block: -1.0

How did CCN1CCN(Cc2ccc(NC(=O)c3cc(NC(=O)c4cncc(-c5ccc(C#N)cc5)c4)cc(OC)c3)cc2C(F)(F)F)CC1 do in these assays?
eIF4E 4G PPI: -110.1; Mcl1 Noxa PPI: -184.6; 14-3-3 Bad PPI: -58.2; Mcl1 Bid PPI: -85.3; p47phox inh: 68.8*

What do the screens show for `N=c1c(C(=O)NCc2ccccc2)cc2c(=O)n3ccccc3nc2n1Cc1ccco1`?
Mcl1 Noxa PPI: 57.5*; Mcl1 Bid PPI: -17.1; p47phox inh: 8.4; Mcl-1 Bim block: -2.0

How did O=C(CC1C(=O)NCCN1Cc1ccc(Cl)c(F)c1)NCC1CCOCC1 (stereo not given) do in these assays?
eIF4E 4G PPI: 90.5*; Mcl1 Noxa PPI: -22.8; 14-3-3 Bad PPI: 4.4; Mcl1 Bid PPI: -32.8; p47phox inh: 1.6

How did CN1CCc2nc3sc(C(=O)C45CC6CC(CC(C6)C4)C5)c(N)c3cc2C1 do in these assays?
eIF4E 4G PPI: -141.8; Mcl1 Noxa PPI: 57.8*; 14-3-3 Bad PPI: 80.5*[fluorescence artefact?]; Mcl1 Bid PPI: 85.3*; p47phox inh: 47.8*; Mcl-1 Bim block: 0.0

Results for COC(=O)c1sccc1-c1ccc(/C=N/OC(=O)c2cccs2)o1 ?
eIF4E 4G PPI: 0.2; Mcl1 Noxa PPI: -8.6; 14-3-3 Bad PPI: -7.3; Mcl1 Bid PPI: -12.6; p47phox inh: -7.0
